# Test results as given in PubChem BioAssay (Tox21).
# Values joined by “and” are separate entries in the source; they are usually repeats but may differ in a detail not shown here. Equal values may be shown once. Inconclusive results are not listed. Where a call stands in place of a potency, no number is given. Active and inactive are the calls of the source. Calls come from the whole dose curve; as a rule, active = well fitted cell-killing curve with a large enough effect in the repeat runs; inconclusive = weak or mixed curves, or effect the other way; inactive = no such curve, though single readings can be large or run the other way.
# Experiment: qHTS assay for identifying genotoxic compounds that show differential cytotoxicity against isogenic chicken DT40 cell lines with known DNA damage response pathways - Rev3 mutant cell line (AID 743014); note: nearly all actives have a fitted effect of over 55% in size
# Conditions: chicken DT40 Rev3-/- viability, CellTiter-Glo, 40 h; series mostly up to 68.4 µM
# Text: National Center for Advancing Translational Sciences [NCATS]
# NIH Chemical Genomics Center [NCGC]
# U.S. Environmental Protection Agency [EPA]
# National Institutes of Environmental Health Sciences [NIEHS]
# National Toxicology Program [NTP]
# U.S. Food and Drug Administration [FDA]
# DNA repair pathways play a critical role in cellular homeostasis by repairing DNA damage induced by endogenous processes and xenobiotics. Isogenic chicken DT40 cell lines deficient in different DNA repair pathways can be used to identify genotoxic compounds and aid in characterizing the nature of the DNA damage induced. Two DNA repair-deficient cell lines with disrupted genes, Rad54/Ku70 or Rev3, were used to screen the Tox21 10K compound library. Possible genotoxicity was based on the presence of a significant increase in cytotoxicity in one or more of the DNA repair-deficient cell lines compared to that observed in the parental DNA repair-proficient cell line. CellTiter Glo viability assay (Promega, Madison, WI) was used to measure cell viability in these cells after compound treatment. This assay includes the data from the Rev3 mutant cell line.
# Tox21 Assay Protocol Summary:
# 300 DT40 mutant cells in 5 uL/well were dispensed into white, solid-bottom 1536-well plates using a Multidrop Combi (ThermoFisher Scientific, Waltham, MA) dispenser. After the assay plates were incubated at 37 C/5% CO2 for approximately 0.5 hour, 23 nL of compounds dissolved in DMSO, positive controls or DMSO only was transferred into the assay plate by a pintool work station (Kalypsys, San Diego, CA). The assay plates were incubated at 37 C/5% CO2 for 40 hours. After 5 uL per well of CellTiter-Glo reagent was added into each well of the assay plates, the plates were incubated for 30 min at room temperature and the luminescence intensity of the plates was measured using a ViewLux (PerkinElmer, Shelton, CT) plate reader.
# Potency is the fitted concentration of half-maximal effect.
row,Compound,Potency
1,NC(N)=NCCC[C@H](N)C(=O)O,inactive
2,Clc1ccc(Cn2c(CN3CCCC3)nc3ccccc32)cc1,2.54 µM (active)
3,C#CCN(C)CCCOc1ccc(Cl)cc1Cl,inactive
4,CCCCc1nc2cccnc2n1Cc1ccc(-c2ccccc2-c2nnn[nH]2)cc1,inactive
5,CCOC(=O)NCCOc1ccc(Oc2ccccc2)cc1,68.6 µM (active)
6,O=C1c2ccccc2S(=O)(=O)N1CCCCN1CCN(c2ncccn2)CC1,inactive
7,CC1(c2ccccc2)OC(C(=O)O)=CC1=O (stereo not given),inactive
8,Brc1c2ccccc2cc2ccccc12,inactive
9,NCC(=O)O,inactive
10,CNC(=O)CN(CCN(CCN(CC(=O)[O-])CC(=O)NC)CC(=O)[O-])CC(=O)[O-].O.[Gd+3],inactive
11,O=C(O)c1ccccc1Cl,inactive
12,CO[C@@H]1[C@H](OC(=O)/C=C/C=C/C=C/C=C/C(=O)O)CC[C@]2(CO2)[C@H]1[C@@]1(C)O[C@@H]1CC=C(C)C,2.1 nM (active) and 17.2 nM (active)
13,COc1ccc(C)cc1[N+](=O)[O-],inactive
14,COc1ccc(-c2nc3ccc(C4=NNC(=O)CC4C)cc3[nH]2)cc1 (stereo not given),11.9 µM (active)
15,CC1=CC[C@H](C(C)C)C=C1,68.6 µM (active)
16,Cc1cccc(C)c1OCC(=O)N[C@@H](Cc1ccccc1)[C@@H](O)C[C@H](Cc1ccccc1)NC(=O)[C@H](C(C)C)N1CCCNC1=O,16.8 µM (active)
17,Cc1nn(C)c(Oc2ccccc2)c1/C=N/OCc1ccc(C(=O)OC(C)(C)C)cc1,0.0024 µM (active)
18,OCc1cc(C(O)CNCCCCCCOCCCCc2ccccc2)ccc1O (stereo not given),5.96 µM (active) and 4.73 µM (active)
19,CCCCCCCC#N,inactive
20,CCC(Cl)CCC(Cl)C(Cl)CC(Cl)C(Cl)C(Cl)CCl (stereo not given),inactive

row,Compound,Potency
1,COc1ccc(C(=O)c2ccc(OC)cc2O)c(O)c1,inactive
2,NC(=O)C(c1ccccc1)(c1ccccc1)[C@@H]1CCN(CCc2ccc3c(c2)CCO3)C1,18.8 µM (active)
3,COc1ccc(C(=O)Nc2nc3ccccc3c(NCc3ccccc3)c2C#N)cc1,38.6 µM (active)
4,O=C(O)CC(=O)C(=O)O,inactive
5,Cc1[nH]c(C)c(Cl)c(=O)c1Cl,inactive
6,CN1CCC(=C2c3ccccc3Sc3ccccc32)CC1,5.96 µM (active)
7,CN(C)CCCN1c2ccccc2Sc2ccccc21,5.69 µM (active)
8,Nc1cc(C(=O)O)c(O)c(S(=O)(=O)O)c1,inactive
9,COc1cc(C(=O)OCCCN2CCCN(CCCOC(=O)c3cc(OC)c(OC)c(OC)c3)CC2)cc(OC)c1OC,15 µM (active)
10,O=S(=O)(Oc1ccc(Cl)cc1)c1ccccc1,61.1 µM (active)
11,CCCCC/C=C\C/C=C\CCCCCCCC(=O)NC(C)c1ccccc1 (stereo not given),inactive
12,O=[N+]([O-])c1cccc(S(=O)(=O)O)c1,inactive
13,COc1ccc(C(=O)N2CCN(CC(=O)N3CCOCC3)CC2)cc1,inactive
14,COC(C)OC,inactive
15,CCCCNc1ccc(C(=O)OCCOCCOCCOCCOCCOCCOCCOCCOCCOC)cc1,inactive
16,CC(C)CC(=O)C1C(=O)c2ccccc2C1=O,inactive
17,O=CC1CC=CCC1 (stereo not given),inactive
18,C/C=C/C=C/CO,61.1 µM (active)
19,C/C=C/C(=O)CC,inactive
20,c1ccc(C(O[C@H]2CCCN(CCc3ccc4c(c3)OCO4)C2)c2ccccc2)cc1,29.8 µM (active)
